Assay results from PubChem BioAssay (NCI).
The panel holds about 83,000 compounds, 20% with a hit somewhere; the sample as a whole holds those more often.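 Results are percent growth after 48 hours of single-concentration exposure. 100 means growth as in untreated cells, lower positive values show inhibition; negative values down to -100 show cell death.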 Calls of active or inactive are those of the source. The calls were made as follows: active = growth percent below 10; inactive = the rest.

system: A549/ATCC NSCLC; assay: NCI-60 one-dose screen, 48 h (100 = growth as untreated, 0 = no growth, -100 = all killed); conditions: 10 µM unless noted

Question: For `C=C1CC[C@@H]2C(C)(C)[C@H](O)CC[C@@]2(C)[C@@H]1COc1ccc2ccc(=O)oc2c1`, which growth is on record?
Answer: 51.5% (inactive)

Question: With `COc1cc2ncnc(Nc3ccc(S(=O)(=O)Nc4nccs4)cc3)c2cc1OCCCN1CCCC1` as the compound, how does the growth read?
Answer: 102% (inactive)

Question: How did the growth turn out when `Cc1cc(O)c(=O)cc2c1C[C@H]1CC(C)(C)/C=C/C[C@]3(C)Oc4cc(=O)c(O)cc(C)c4C[C@H]3C[C@H](O)[C@@]1(C)O2` was run?
Answer: -7.87% (active)

Question: How did the growth turn out when `COc1ccc2[nH]cc(-c3nonc3-c3c[nH]c4ccc(Br)cc34)c2c1` was run?
Answer: 35.3% (inactive)

Question: How did the growth turn out when `COc1cc2c(c(OC)c1OC)C(=O)CC(c1cccc(C(=O)Nc3ccccc3Br)c1)O2` (configuration not stated) was run?
Answer: 97.8% (inactive)

Question: How did the growth turn out when `NS(=O)(=O)c1ccc(C(=O)N=Nc2c(O)[nH]c3ccc(Cl)cc23)cc1` was run?
Answer: 104% (inactive)

Question: `CCCN(CCSSCCNc1nc(N(C)O)nc(N(C)O)n1)c1nc(N(C)O)nc(N(C)O)n1` was tested. Which growth did it give?
Answer: 48% (inactive)
